# Experimental data taken from the supplement of paper PMC9135407.
# “And” between values parts separate entries of the source, which are not always exact repeats. Identical values can stand only once. Counter-ions that a name gives are not always drawn. The campaign covered roughly 5,800 compounds. About 620 (11%) showed activity. This excerpt belongs to a sample that is enriched for actives. A number with no mark means an inactive call.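 Rule for the calls: active = score above a cut-off or among the top three wells of a plate; in these data no inactive exceeds 0.85.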
# Tested on: primary human hepatic stellate cells (donor 1)
# Assay: scaled lipid accumulation score (0 = DMSO-like, 1 = nortriptyline-like); higher = stronger HSC inactivation (lipid re-accumulation), active = hit call of the paper
# Conditions: 48 h
# [1] = library stock concentration: 10 mM
# [2] = library stock concentration: 80 uM
# [3] = library stock concentration: 400 uM
# [4] = library stock concentration: 2 mM
# [5] = library stock concentration: 3.33 mM
# [6] = library stock concentration: 1 mM
smiles,measurement,setting,value
C[C@]12CC[C@@H]3c4ccc(O)cc4CC[C@H]3[C@@H]1C[C@H](O)[C@@H]2O,scaled lipid accumulation score,[1],≤ 0
O=C1CCC(c2ccc(-n3ccnc3)cc2)=NN1 [Imazodan],scaled lipid accumulation score,[1],≤ -0.07
CC(C)n1cnc2c(NCc3ccccc3)nc(NCCCO)nc21 [Bohemine],scaled lipid accumulation score,[2],≤ -0.001
same,scaled lipid accumulation score,[3],≤ -0.001
same,scaled lipid accumulation score,[4],≤ -0.001
same,scaled lipid accumulation score,[5],≤ 0
same,scaled lipid accumulation score,[1],0.099
Cc1cc(OCc2nnc(SC3CCCC3)n2-c2cccnc2)ccc1-c1ccc(S(C)(=O)=O)cc1,scaled lipid accumulation score,[5],0.619
same,scaled lipid accumulation score,[1],0.187
CN(C)[C@@H]1C(O)=C(C(=O)NCN2CCCC2)C(=O)[C@@]2(O)C(O)=C3C(=O)c4c(O)cccc4[C@@](C)(O)[C@H]3C[C@@H]12 [Rolitetracycline],scaled lipid accumulation score,,≤ 0
CN(C)[C@@H]1C(O)=C(C(=O)NCN2CCCC2)C(=O)[C@@]2(O)C(O)=C3C(=O)c4c(O)cccc4[C@@](C)(O)[C@H]3C[C@@H]12,scaled lipid accumulation score,[1],≤ 0
CC(=O)N(OCc1ccccc1)[C@H]1c2cc(C#N)ccc2OC(C)(C)[C@H]1O,scaled lipid accumulation score,[1],≤ 0
N[C@@H]1CCN(O)C1=O,scaled lipid accumulation score,[1],≤ 0
CCCCCCCCCCCCCCCC(=O)NC[C@@H](C)O [R-Palmitoyl-(2-methyl) Ethanolamide],scaled lipid accumulation score,[6],≤ 0
COc1ccc2cc1Oc1ccc(cc1)C[C@H]1c3cc(c(OC)cc3CCN1C)Oc1c(OC)c(OC)cc3c1[C@H](C2)N(C)CC3 [Tetrandrine],scaled lipid accumulation score,,0.685
same,scaled lipid accumulation score,[5],0.783
same,scaled lipid accumulation score,[1],0.45
COc1cc2c3cc1Oc1c(OC)c(OC)cc4c1[C@@H](Cc1ccc(OC(=O)c5ccc([N+](=O)[O-])cc5)c(c1)Oc1ccc(cc1)C[C@@H]3N(C)CC2)N(C)CC4 [E6 berbamine],scaled lipid accumulation score,library stock concentration: 6.6 mM,0.933 (active)
COc1cc2c3cc1Oc1cc(ccc1O)C[C@@H]1c4c(cc(OC)c(O)c4Oc4ccc(cc4)C[C@@H]3N(C)CC2)CC[N+]1(C)C [Tubocurarine chloride],scaled lipid accumulation score,library stock concentration: 3.1 mM,≤ 0
COc1ccc2cc1Oc1ccc(cc1)C[C@H]1c3c(cc4c(c3Oc3cc5c(cc3OC)CCN(C)[C@@H]5C2)OCO4)CCN1C [Cepharanthine] [listing 1 of 2 here],scaled lipid accumulation score,[1],0.689
COc1ccc2cc1Oc1ccc(cc1)C[C@@H]1c3c(cc4c(c3Oc3cc5c(cc3OC)CCN(C)[C@H]5C2)OCO4)CCN1C [Cepharanthine],scaled lipid accumulation score,[5],1.03 (active)
COc1cc2c(cc1OC)[C@@H]1Cc3ccc(OC)c(OC)c3CN1CC2 [Rotundine],scaled lipid accumulation score,[5],≤ 0
same,scaled lipid accumulation score,[1],≤ 0
COc1cc2c(c(OC)c1OC)-c1c(cc3c(c1OC)OCO3)CC(C)C(C)C2 (stereo not drawn) [Schisandrin B (Sch B)],scaled lipid accumulation score,[5],≤ 0
same,scaled lipid accumulation score,[1],≤ -0.001
COc1ccc2cc1Oc1ccc(cc1)C[C@H]1c3c(cc4c(c3Oc3cc5c(cc3OC)CCN(C)[C@@H]5C2)OCO4)CCN1C [Cepharanthine] [listing 2 of 2 here],scaled lipid accumulation score,[1],0.944 (active)
COc1ccc2c(c1OC)C(=O)O[C@@H]2[C@H]1c2c(cc3c(c2OC)OCO3)CCN1C [Noscapine hydrchloride],scaled lipid accumulation score,[1],≤ -0.055
COc1ccc2c(c1OC)C(=O)O[C@@H]2[C@H]1c2c(cc3c(c2OC)OCO3)CCN1C [Noscapine],scaled lipid accumulation score,,≤ 0
COc1ccc2c(c1OC)C(=O)O[C@@H]2[C@H]1c2c(cc3c(c2OC)OCO3)CCN1C [Noscapine hydrochloride],scaled lipid accumulation score,library stock concentration: 4.4 mM,0.008
same,scaled lipid accumulation score,[1],0.011 and 0.074
COc1ccc2cc1Oc1ccc(cc1)C[C@H]1c3cc(c(OC)cc3CCN1C)Oc1c(OC)c(OC)cc3c1[C@H](C2)N(C)CC3 [Tetrandine],scaled lipid accumulation score,library stock concentration: 8 mM,0.535
Cc1cc(C(N)=O)ccc1-n1c(CCC(=O)O)ccc1-c1ccc(-n2ccnc2)cc1,scaled lipid accumulation score,[5],≤ -0.009
same,scaled lipid accumulation score,[1],≤ 0
"O=C(O)c1ccc2c(c1)CCCC2 [5,6,7,8-tetrahydro-2-Naphthoic Acid]",scaled lipid accumulation score,[6],≤ 0
CS(=O)(=O)c1ccc(Cn2c3c(c4cc(F)cc(F)c42)CCCC3CC(=O)O)cc1 (stereo not drawn),scaled lipid accumulation score,[1],≤ -0.006
O=C(O)c1ccc2c(c1)nc(Nc1cccc(Cl)c1)c1ccncc12,scaled lipid accumulation score,[3],≤ -0.005
same,scaled lipid accumulation score,[4],≤ -0.005
same,scaled lipid accumulation score,[1],≤ -0.005
O=C(O)c1ccc2c(c1)nc(Nc1cccc(Cl)c1)c1ccncc12 [CX-4945 (Silmitasertib)],scaled lipid accumulation score,[5],≤ 0
same,scaled lipid accumulation score,[1],≤ 0
OC[C@H]1O[C@H]([S-])[C@H](O)[C@@H](O)[C@@H]1O.[Au+] [Aurothioglucose],scaled lipid accumulation score,library stock concentration: 5.1 mM,0.336
same,scaled lipid accumulation score,[1],0.397
"Oc1cc(O)c2c(c1)O[C@H](c1ccc(O)c(O)c1)[C@@H](O)C2 (racemic) [Catechin-(+,-) hydrate]",scaled lipid accumulation score,,≤ 0
CCCCCCCCCCCCCCCCOCC(CO)OC (stereo not drawn) [1-Hexadecyl-2-O-methyl-glycerol],scaled lipid accumulation score,[6],0.003
"CCCCC(C)(C)[C@H](O)C=C[C@H]1[C@H](O)CC(=O)[C@@H]1CCCCCCC(=O)O [16,16-dimethyl Prostaglandin E1]",scaled lipid accumulation score,[6],≤ 0
CCC(O)/C=C/C=O (stereo not drawn) [4-hydroxy Hexenal],scaled lipid accumulation score,[6],≤ 0
CCCCC[C@H](O)/C=C/[C@H]1[C@H](O)CC(=O)[C@@H]1CCCCCCC(=O)NCCO [Prostaglandin E1 Ethanolamide],scaled lipid accumulation score,[6],≤ 0
O=c1cc(-c2ccc(O)cc2)oc2cc(O[C@@H]3O[C@H](CO)[C@@H](O)[C@H](O)[C@H]3O)cc(O)c12 [Cosmosiin],scaled lipid accumulation score,[1],0.333
CC(C)=CCC/C(C)=C\CO [Nerol],scaled lipid accumulation score,[1],≤ 0
CC(C)=CCC/C(C)=C/CC/C(C)=C/CC[C@]1(C)CCc2cc(O)c(C)c(C)c2O1 [.gamma.-Tocotrienol],scaled lipid accumulation score,[6],≤ 0
NC12CC3CC(CC(C3)C1)C2 [Symmetrel],scaled lipid accumulation score,[1],0.158
CC12CC3CC(C)(C1)CC(N)(C3)C2,scaled lipid accumulation score,[1],0.869 (active)
NC12CC3CC(CC(C3)C1)C2 [Amantadine hydrochloride],scaled lipid accumulation score,[1],0.29 and 0.659
same,scaled lipid accumulation score,library stock concentration: 10.7 mM,0.031
NC12CC3CC(CC(C3)C1)C2 [Adamantamine fumarate],scaled lipid accumulation score,,0.029
CC12CC3CC(C)(C1)CC(N)(C3)C2.Cl [Memantine hydrochloride],scaled lipid accumulation score,[1],1.05 (active)
CC12CC3CC(C)(C1)CC(N)(C3)C2 [Memantine HCl],scaled lipid accumulation score,[5],0.012
same,scaled lipid accumulation score,[1],0.415
CC12CC3CC(C)(C1)CC(N)(C3)C2 [Memantine hydrochloride],scaled lipid accumulation score,library stock concentration: 9.3 mM,0.689
same,scaled lipid accumulation score,[1],0.344 and 0.653 and 0.597
CC12CC3CC(C)(C1)CC(N)(C3)C2 [Memantine Hydrochloride],scaled lipid accumulation score,,0.399
NC12CC3CC(CC(C3)C1)C2 [Amantadine HCl],scaled lipid accumulation score,[5],≤ 0
same,scaled lipid accumulation score,[1],0.042
COC(=O)CCCCCCC1C(O)CC(O)C1CCC(O)C#Cc1ccccc1F (stereo not drawn),scaled lipid accumulation score,[6],≤ 0
NC(=S)NCCC[C@H](N)C(=O)O [L-Thiocitrulline (hydrochloride)],scaled lipid accumulation score,[6],0.048
NC(=S)NCCC[C@H](N)C(=O)O [Thiocitrulline [L-Thiocitrulline]],scaled lipid accumulation score,library stock concentration: 26.1 mM,0.069
Cc1cccc(CC(=O)N2CCc3c2ccc(-c2cn(C)c4ncnc(N)c24)c3F)n1,scaled lipid accumulation score,[5],≤ 0
same,scaled lipid accumulation score,[1],≤ -0.001
COc1cc(C(=O)NCc2ccc(OCCN(C)C)cc2)cc(OC)c1OC [Trimethobenzamide hydrochloride],scaled lipid accumulation score,,≤ 0
same,scaled lipid accumulation score,library stock concentration: 4.7 mM,0.028
same,scaled lipid accumulation score,[1],≤ 0
CCN(CC)CCNC(=O)c1ccc(NS(C)(=O)=O)cc1 [Sematilide monohydrochloride monohydrate],scaled lipid accumulation score,[1],≤ -0.07
CCC(CC)CNc1cc(C(=O)NCCN(C)C)cc(S(=O)(=O)Nc2ccc(OC)cc2)c1,scaled lipid accumulation score,[1],0.996 (active)
"O=c1[nH][nH]c2nnc(-c3c(-c4ccccc4)nn4ccccc34)cc12 [ERK Inhibitor II, Negative Control]",scaled lipid accumulation score,[5],≤ 0
C=CC[N+]1([C@H]2C[C@H]3[C@@H]4CC[C@H]5C[C@H](O)[C@@H](N6CCOCC6)C[C@]5(C)[C@H]4CC[C@]3(C)[C@H]2OC(C)=O)CCCC1 [Rocuronium Bromide],scaled lipid accumulation score,[5],≤ 0
same,scaled lipid accumulation score,[1],≤ 0
COc1ccc(C2(O)OC(=O)C(c3ccc4c(c3)OCO4)=C2Cc2cc(OC)c(OC)c(OC)c2)cc1 (stereo not drawn),scaled lipid accumulation score,[1],0.037
CCCCCCCCCCCC(=O)CC(=O)N[C@H]1CCOC1=O [N-3-oxo-tetradecanoyl-L-Homoserine lactone],scaled lipid accumulation score,[6],≤ 0
CC/C=C\C/C=C\C/C=C\CCCCCCCCCCCC(=O)O [Docosatrienoic acid (22:3 n-3)],scaled lipid accumulation score,[6],≤ -0.021
COc1cccc2c1[C@@H]1CN(CCCCn3c(=O)[nH]c4c(sc5ncc(-c6ccccc6)nc54)c3=O)C[C@@H]1CO2.Cl [Fiduxosin hydrochloride],scaled lipid accumulation score,[1],0.863 (active)
COc1ccc(/C=C/c2ccccc2F)cc1,scaled lipid accumulation score,[6],0.063
C/N=C(/NC#N)NCCSCc1csc(NC(=N)N)n1 [Tiotidine],scaled lipid accumulation score,library stock concentration: 6.4 mM,≤ -0.006
same,scaled lipid accumulation score,[1],0.044
COc1cc2nc(N3CCCN(C)CC3)nc(NC3CCN(Cc4ccccc4)CC3)c2cc1OC,scaled lipid accumulation score,[2],≤ 0
same,scaled lipid accumulation score,[3],≤ 0
same,scaled lipid accumulation score,[4],0.569
same,scaled lipid accumulation score,[5],0.42
same,scaled lipid accumulation score,[1],0.096 and 0.353 and 0.204
COc1cc2c(NC3CCN(C(C)C)CC3)nc(C3CCCCC3)nc2cc1OCCCN1CCCC1,scaled lipid accumulation score,[2],≤ 0
same,scaled lipid accumulation score,[3],≤ 0
same,scaled lipid accumulation score,[4],0.354
same,scaled lipid accumulation score,[1],0.14
COc1cc2nc(N3CCCN(C)CC3)nc(NC3CCN(Cc4ccccc4)CC3)c2cc1OC.Cl.Cl.Cl.O,scaled lipid accumulation score,[6],0.804 (active)
